According to the supplement of paper PMC7156485:
Values without a mark were called inactive.

Each compound was assayed on HCC1569 (assay: H1.0 immunofluorescence intensity relative to DMSO (% of DMSO); higher = stronger H1.0 induction, active = 140 or more). Settings: concentration: 10 µM; 24 h.
How it was run: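 After 24 h at 37 °C with compounds at 10 µM, in triplicate, HCC1569 and TDF cells were fixed with 3.7% formaldehyde. Immunostaining used a rabbit anti-H1.0 antibody and an AlexaFluor 647 secondary, with DAPI, and six fields per well were imaged at ×10. H1.0 nuclear intensity or cell number is presented as percent of the plate control, from the median of replicates, with HCC1569 values smoothed for positional effects.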
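Also: TDF is a line of transformed human dermal fibroblasts of mesenchymal origin.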

| SMILES | H1.0 immunofluorescence intensity |
| --- | --- |
| CC(C)(C)NCC(O)COc1cccc2[nH]c(=O)[nH]c12.Cl (racemic) | 97.9 |
| C=C1OC(CO)(n2cnc3c(N)ncnc32)C(O)C1O (centres undefined) [Decoyinine] | 88.3 |
| COc1ccc(N2C(=O)CSC2c2cccc(Br)c2)c(OC)c1 (centres undefined) | 146 (active) |
| O=C(Nc1ccc(S(=O)(=O)Nc2nccs2)cc1)C(c1ccccc1)c1ccccc1 | 108 |
| COC(=O)N=NC=C1C=[N+]([O-])c2ccccc2N1O [Carbadox] | 92.8 |
| CCOC(=O)C(C)(C)Oc1ccc(Cl)cc1 [Clofibrate] | 94.7 |
| CC1OC(OC2C(Oc3cc(O)c4c(=O)cc(-c5ccc(O)cc5)oc4c3)OC(CO)C(O)C2O)C(O)C(O)C1O (centres undefined) [Rhoifolin] | 89.9 |
| Br.Br.N=C(N)SCCN [2-(2-Aminoethyl)isothiourea dihydrobromide] | 99.7 |
| Cc1ccccc1C(=O)c1ccc(Nc2ccc(Br)cc2N)cc1Cl | 117 |
| COc1nccc(-c2c(-c3ccc(F)cc3)ncn2C2CCC(O)CC2)n1 (centres undefined) | 117 |
| COc1cc2c3cc1Oc1cc(ccc1O)CC1c4c(cc(OC)c(O)c4Oc4ccc(cc4)CC3N(C)CC2)CC[N+]1(C)C.Cl.[Cl-] (single isomer, unassigned; (+)) [(+)-Tubocuraraine chloride] | 99.2 |
| CC1Cc2ccccc2N1NC(=O)c1ccc(Cl)c(S(N)(=O)=O)c1 (centres undefined) [Indapamide] | 112 |
| Clc1ccc2c(c1)CCc1cccnc1C2=C1CCNCC1 [Desloratadine] | 108 |
| Nc1ncnc2c1C(=O)N(c1ccc(C3CCC(CC(=O)O)CC3)cc1)CCO2 (centres undefined) | 98.5 |
| CC(C)=CCC(OC(=O)C=C(C)C)C1=CC(=O)c2c(O)ccc(O)c2C1=O (stereo not drawn) [Shikonin beta,beta-dimethylacrylate] | 114 |
| O=C1C=C(CO)OCC1=O [5-hydroxy-2-(hydroxymethyl)-4H-pyran-4-one] | 92 |
| COc1ccccc1N1CCN(CCCCNC(=O)c2ccc3ccccc3c2)CC1 [N-{4-[4-(2-methoxyphenyl)-1-piperazinyl]butyl}-2-naphthamide] | 114 |
| O=C(C=Cc1ccc(O)c(O)c1)OCCc1ccccc1 | 113 |
| COc1cc2ncnc(Nc3ccc(OCc4ccccc4)cc3)c2cc1OC [EGFR/ErbB-2 Inhibitor] | 121 |
| O=c1cc(N2CCOCC2)oc2c(-c3ccccc3)cccc12 | 155 (active) |
| COc1cc(CCC(C)=O)ccc1O [Vannilylacetone] | 93.5 |
| Cc1cccc(C=Cc2ccccc2)n1 | 100 |
| COc1ccccc1N1CCN(CCCCNS(=O)(=O)c2cccc3c(N(C)C)cccc23)CC1.O=C(O)C=CC(=O)O [Cortexolone maleate] | 131 |
| Br.CN1CCc2c(cc(O)c(O)c2Cl)C(c2cccc(Cl)c2)C1 (centres undefined) | 112 |
| CCCC(CCC)C(=O)[O-].[Na+] [Valproic acid sodium] | 99.9 |
| CC(=O)Oc1ccc(C(c2ccc(OC(C)=O)cc2)c2ccccn2)cc1 [Bisacodyl] | 125 |
| OCC1OC(n2cnc3c(NC4CCCC4)ncnc32)C(O)C1O (centres undefined) [N6-Cyclopentyladenosine] | 97.7 |
| CC(=O)C1CCC2C3CC=C4CC(OS(=O)(=O)[O-])CCC4(C)C3CCC12C.[Na+] (centres undefined) [Pregnenolone sulfate sodium] | 97.8 |
| C[N+]1(CCCCC[N+]2(C)CCCC2)CCCC1.O=C([O-])C(O)C(O)C(=O)O.O=C([O-])C(O)C(O)C(=O)O [Pentolinium di[L(+)-tartrate]] | 101 |
